Assay outcomes: PubChem, National Center for Advancing Translational Sciences (NCATS)
An excerpt weighted towards active compounds, which were near 6.1% of everything screened.
TGFb inhibitor – inhibitors of TGF-b signaling | HepG2 CAGA-GFP TGF-b/SMAD3 reporter, GFP fluorescence, 18 h; TGF-beta stimulated, 500 pg/mL final | Potency, µM (doses to about 46.1 µM), inactives show top-dose activity, negative = inhibition, actives largely listed as inhibitors | 410,000 compounds, 1.2% hits | AID 588855; further: on the % scale 0 is the no-effect control and ±100 the full control effect; nearly all actives have a fitted effect of over 65% in size
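Per well, imaged GFP fluorescence of HEPG2 CAGA-GFP cells gives the signal; cells get compound, then TGF-beta (500 pg/mL final), 18 h at 37 degrees C; %Activity versus -TGF-beta and +DMSO controls.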
HepG2 viability – HepG2 cytotoxicity, counter-screen for TGF-b inhibitors; HepG2 CAGA-GFP viability, ATP luminescence, 18 h; Potency, µM (highest dose often 46.1 µM), for inactives: top-dose activity change, negative = cytotoxicity, most hits filed as cytotoxic; 410,000 compounds, 0.76% hits; AID 588856
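CellTiter-Glo luminescence gave cytotoxicity after 18 hours at 37 degrees C. The cells were HepG2 CAGA-GFP in 1% FBS DMEM, stimulated with 500 pg/mL TGF-beta after compound addition. %Activity was normalised to no-cell wells (complete cell-killing) and DMSO (no toxicity), and curves were fitted and classified.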
VP16 counter – counter-screen for ROR gamma inhibitors: Gal4-VP16 reporter; 310,000 compounds, 3.5% hits; Drosophila S2 Gal4-VP16 UAS-luciferase, luminescence, 20 h; Potency, µM (doses to about 53.6 µM), for the others: at the top dose activity, negative = inhibition, hits mostly inhibitors;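 further: Gal4-VP16 expression switched on by copper sulfate through the metallothionein promoter; on the % scale 0 is the no-effect control and ±100 the full control effect; nearly all actives have a fitted effect of over 50% in size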
RORg inh – ROR gamma (mouse) transcription inhibition; P51450; Drosophila S2 Gal4-RORgamma UAS-luciferase reporter, 20 h; Potency, µM (doses to about 53.6 µM), for inactives: at the highest dose activity change, negative = inhibition, hits mostly inhibitors; 310,000 compounds, 5.4% hits; AID 2551; further: on the % scale 0 is the no-effect control and ±100 the full control effect; nearly all actives have a fitted effect of over 60% in size
Target sequence (P51450 whole entry, looked up, the tested form may be a part): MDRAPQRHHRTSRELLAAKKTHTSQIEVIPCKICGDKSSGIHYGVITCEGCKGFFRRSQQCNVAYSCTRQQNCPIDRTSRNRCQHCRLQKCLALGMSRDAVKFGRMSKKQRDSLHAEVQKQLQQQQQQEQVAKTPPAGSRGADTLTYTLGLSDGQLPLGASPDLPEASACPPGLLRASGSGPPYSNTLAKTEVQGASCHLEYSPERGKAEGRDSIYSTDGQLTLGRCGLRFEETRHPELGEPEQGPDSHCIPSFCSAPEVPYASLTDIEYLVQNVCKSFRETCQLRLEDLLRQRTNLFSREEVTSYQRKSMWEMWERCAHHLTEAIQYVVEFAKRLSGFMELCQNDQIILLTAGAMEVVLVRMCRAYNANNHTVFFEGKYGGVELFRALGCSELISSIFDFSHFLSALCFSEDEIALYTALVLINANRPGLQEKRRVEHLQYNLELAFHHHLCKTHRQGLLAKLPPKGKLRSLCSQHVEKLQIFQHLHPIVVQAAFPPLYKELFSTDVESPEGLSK
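Drosophila Schneider cells stably carrying a metallothionein-driven Gal4 DBD–ROR gamma fusion and a UAS-Photinus luciferase reporter were exposed to compound for 1 hr, then induced with copper sulfate (700 uM final) for 20 hr at ambient temperature before luminescence reading.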
ATXN viability – cell viability loss in ATXN counter-screen. S2 cells (HEK-293 line with an ATXN2-luciferase reporter) viability, CellTiter-Fluor protease fluorescence, 24 h. 400,000 compounds, 0.49% hits. Potency, µM (series often up to 56.7 µM), most hits filed as cytotoxic; further: nearly all actives have a fitted effect of over 40% in size
ATXN2 expr inh – ATXN2 expression inhibition | HEK-293 ATXN2-luciferase reporter, luminescence, 24 h | Potency, µM (highest dose often 57 µM), inactives show top-dose activity change, negative = inhibition, most hits filed as inhibitors | 360,000 compounds, 0.72% hits; further: on the % scale 0 is the no-effect control and ±100 the full control effect; nearly all actives have a fitted effect of over 55% in size
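qHTS (up to 57 uM final) was run with 24 h compound exposure of reporter cells at 37 °C. Each well was multiplexed: SteadyGlo luminescence measured ATXN2-luciferase expression after a fluorogenic Gly-Phe-AFC viability readout (25 uM final).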
* marks the source's active call; other numbers are inactive results; i = inactive; u = inconclusive; x = no result given; ! = not confirmed by another sample; [ ] = dose if it differs, or a comment. The call rests on the fitted dose curve; in most records, active means well fitted curve in the direction sought with a large enough effect; inconclusive means small, poorly fitted or top-dose-only effect, or another doubt; inactive means no such curve, though single readings can be large; an effect the other way counts as inactive or inconclusive. Potency means the concentration at half of the fitted maximal effect.

SMILES	TGFb inhibitor	HepG2 viability	VP16 counter	RORg inh	ATXN viability	ATXN2 expr inh
CCOc1ccc(NS(=O)(=O)c2ccc(C(=O)N(C)CCc3ccc(OC)c(OC)c3)cc2)cc1	-17.9%	-0.4%	7.08µM*	u	i	-7.3%
COc1cccc(C(=O)n2nc(-c3cccnc3)nc2NCc2ccc(F)cc2)c1	-19.1%	-22.9%	x	x	i	-14.8%
O=C(CSc1nnc(Cc2cccs2)n1Cc1ccco1)Nc1cc(Cl)cc(Cl)c1	u	-33.5%	-12.5%	22.4%	i	-16.3%
Cc1ccc(NC(=S)NCC(C)C)cc1	-8.8%	-16.6%	11.2µM*	10µM*	i	26.2%
Cc1ccc(C(=O)Cc2ccccc2)cc1	0.0%	9.2%	x	x	i	25.3%
CCC(CC)=NNc1cccc([N+](=O)[O-])c1	-4.2%	-1.3%	5.6%	16.4%	u	-20.4%
Cc1ccc(S(=O)(=O)N2CCC(c3ccncc3)CC2)c(C)c1	u	-46.3%	x	x	u	u
Cc1c(Cl)cccc1NC(=S)N1CCCCCC1	u	-16.7%	u	14.1µM*	i	7.1%
CCOc1ccc(-n2c(=O)c3c(C)c(C)sc3n(Cc3c(F)cccc3Cl)c2=O)cc1	7.7%	-0.4%	x	x	i	3.5%
COc1ccccc1-c1cn[nH]c1-c1ccc(OCc2ccccc2F)cc1O	u	22.4µM*	u	8.91µM*	u	u
COc1ccc(C(=O)NC(=S)Nc2ccccc2F)cc1	-19.4%	-24.9%	11.2µM*	4.47µM*	i	36.9%
COc1ccc(NC(=O)CSc2nnc(COc3ccccc3)n2Cc2ccco2)cc1OC	-1.4%	-21.7%	11.2µM*	-40.4%	i	-25.6%
CC(C)COc1ccc(C(=O)CCN2CCCCC2)cc1	u	-95.4%	11.2µM*	7.08µM*	i	-23.4%
COc1ccc(Nc2nc(N)nc(CN3CCC(Cc4ccccc4)CC3)n2)cc1	u	-50.4%	u	11.2µM*	i	-15.7%
Cc1nnc(N/N=C/c2ccc(-c3ccc(Br)cc3)o2)n1N	u	-104.0%	8.91µM*	3.16µM*	x	-32.6%
Cc1ccccc1C(=O)Nc1nnc(-c2ccco2)o1	-1.7%	-22.4%	-10.4%	1.5%	i	-34.9%
CCN(CC)S(=O)(=O)c1ccc2c(c1)N(CC(=O)NCCCN1CCN(c3ccc(OC)cc3)CC1)C(=O)CO2	-19.4%	-5.8%	x	x	u	-20.3%
CC(=O)c1ccc(NC(=O)CSc2nc(-c3cccc(F)c3)nc3c2c(=O)n(C)c(=O)n3C)cc1	1.3%	-29.3%	x	x	i	-1.9%
COc1ccc(CNC(=S)Nc2ccccc2F)cc1	-28.0%	-8.8%	17.8µM*	u	i	168.0%
COc1cccc(NS(=O)(=O)c2cc(-c3cnc(C4CC4)o3)ccc2C)c1	2µM*	-26.8%	x	x	u	u
CN(C)C1CCN(Cc2cc(COCc3ccccc3)c3cccnc3c2O)C1 (centres undefined)	u	-13.2%	x	x	u	u
CCCCN(CCCC)Cc1ccc(C(=O)NN)o1	-0.7%	-14.6%	-1.4%	-4.6%	i	x
Cc1ccc(SCc2cn3cc(Cl)ccc3n2)cc1	1.5%	-10.9%	-0.9%	u	i	49.4%
Fc1ccc(C(CCNCc2ccccn2)c2ccc(Cl)cc2)cc1 (centres undefined)	u	12.6µM*	-11.4%	-35.9%	i	-31.0%
CC(C)CCNC(=O)/C=C/c1ccc(Br)cc1	u	-26.9%	8.1%	33.7%	i	38.4%
SMILES	TGFb inhibitor	HepG2 viability	VP16 counter	RORg inh	ATXN viability	ATXN2 expr inh
CC(C)NC(=O)C1COc2ccccc2O1 (centres undefined)	6.3%	-2.8%	1.1%	-33.1%	u	x
O=C(CSc1n[nH]c(-c2ccccc2O)n1)N1CCCc2ccccc21	-18.1%	-36.8%	14.5%	11.2µM*	i	-16.8%
COc1ccc(O)c(/C=N/NC(=O)c2ccc(N3CCCC3=O)cc2)c1	6.5%	-28.4%	u	2.24µM*	i	25.1µM*
S=C(NCc1ccco1)N/N=C/c1ccccc1Cl	0.0%	7.3%	u	11.2µM*	i	-4.8%
COc1cc(-c2nc3cnccn3c2Nc2ccc(C)cc2)ccc1O	-26.5%	-34.8%	-29.8%	-34.0%	u	19.7%
COc1ccc(/C=C/C(=O)N2CCc3c(cnc(C)c3CNC(=O)c3ccsc3)C2)cc1OC	x	x	x	x	i	x
COc1cccc(C(=O)c2cn(CC(=O)Nc3cccc(Cl)c3C)c3nc(C)ccc3c2=O)c1	-21.5%	0.9%	x	x	i	11.3%
Cc1cc(Cl)ccc1NC(=S)NCCC(c1ccccc1)c1ccccc1	u	-27.4%	6.31µM*	7.08µM*	u	u
COC(=O)C1=C(C)N(Cc2ccco2)C(=O)C1	-22.8%	3.1%	21.5%	10µM*	i	-2.1%
NC(=S)N/N=C/c1ccc(-c2ccc([N+](=O)[O-])cc2)o1	u	-41.0%	u	7.08µM*	i	-16.3%
O=C(NCCc1csc(-c2ccc(C(F)(F)F)cc2)n1)c1ccc(F)c(F)c1	11.2µM*	-74.4%	x	x	u	20µM*
Cc1ccc(C)c(N2CCN(C(=O)c3cc4c(=O)n(Cc5ccccc5)ccc4nc3C)CC2)c1	10µM*	-33.5%	x	x	u	u
CCCCn1cnc2cc(C)c(C)cc21	4.4%	0.4%	u	3.98µM*	i	-15.6%
COc1ccc(N2CCN(C(=O)c3nn(C)c4c3CSc3ccccc3-4)CC2)cc1	u	-34.4%	x	x	x	x
Cc1ccc(Cl)cc1-n1ncc2c(N3CCN(Cc4ccccc4)CC3)ncnc21	21.7%	1.1%	x	x	17.8µM*	15.8µM*
Cc1ccc(NC(=O)Cn2c(=O)oc3cc(S(=O)(=O)NCc4ccccc4)ccc32)cc1	u	-29.3%	x	x	u	-10.3%
